The source of these data is PubChem BioAssay (NCATS).

Holding throughout (test): Primary qHTS to identify gynecologic anti-cancer compounds using libraries of approved drugs and bioactive compounds (AID 1345084); note: nearly all actives have a fitted effect of over 55% in size
(In general: In qHTS, concentration-response curves come from the screen itself.)

In one experiment the test system is CASKI. To be noted: Gynecologic cancer cell panel viability, ATPlite luminescence, 48 h; series mostly up to 57.5 µM. Summed up:
(§1)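 Luminescence from the ATPlite ATP-monitoring reagent indicates viable cell number; lower signal means cytotoxicity. Cells received compound 16 h after seeding and were exposed for 48 h across five concentrations.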
On the technique in general: Cellular ATP, detected with luciferase, serves as a proxy for viable cell number.

The test system of another experiment is Es-2. To be noted: Gynecologic cancer cell panel viability, ATPlite luminescence, 48 h; series mostly up to 57.5 µM. The method, boiled down:
as §1

For a further experiment, the system named is HeLa. As to conditions: Gynecologic cancer cell panel viability, ATPlite luminescence, 48 h; series mostly up to 57.5 µM. Summed up: as §1
Another experiment has as its system Hek293T. As to conditions: Gynecologic cancer cell panel viability, ATPlite luminescence, 48 h, control line for the selectivity index; series mostly up to 57.5 µM. The method, boiled down:
as §1

The next experiment has as its system JEG-3. As to conditions: Gynecologic cancer cell panel viability, ATPlite luminescence, 48 h; series mostly up to 57.5 µM. Summed up: as §1
A further experiment deals with PA-1. To be noted: Gynecologic cancer cell panel viability, ATPlite luminescence, 48 h; series mostly up to 57.5 µM. Summed up: as §1
The subject of another experiment is Tov112D. To be noted: Gynecologic cancer cell panel viability, ATPlite luminescence, 48 h; series mostly up to 57.5 µM. Summed up:
as §1

The subject of the next experiment is Tov-21-G. To be noted: Gynecologic cancer cell panel viability, ATPlite luminescence, 48 h; series mostly up to 57.5 µM. Summed up:
as §1

In another experiment the test system is OV90. To be noted: Gynecologic cancer cell panel viability, ATPlite luminescence, 48 h; series mostly up to 57.5 µM. The method, boiled down: as §1
The subject of another experiment is CAOV3. As to conditions: Gynecologic cancer cell panel viability, ATPlite luminescence, 48 h; series mostly up to 57.5 µM. Summed up: as §1
For the next experiment, the system named is SKOV3. To be noted: Gynecologic cancer cell panel viability, ATPlite luminescence, 48 h; series mostly up to 57.5 µM. The method, boiled down:
as §1

Results filed as inconclusive are left out. Values without a mark were called inactive. Calls of active or inactive are those of the source. Calls come from the whole dose curve; as a rule, active = well fitted cell-killing curve with a large enough effect; inconclusive = small, poorly fitted or top-dose-only effect, or effect the other way; inactive = flat fitted curve, though single readings scatter.
% is set by controls: 0 for no effect and ±100 for the full control effect; potency is the fitted concentration of half-maximal effect.

For the molecule `Cc1cc(-c2cnc(N)c3c(-c4ccc5scnc5c4)csc23)n(C)n1`, the Potency entry with CASKI, in the experiment with Es-2, in the experiment on HeLa, in the experiment with Hek293T, in the experiment with JEG-3 and in the experiment on PA-1 was “inactive” throughout. The Potency entry in the experiment on Tov112D is “inactive”.
Turning to `C=C1C(=O)O[C@@H]2/C=C(\CO)CC/C=C(/C=O)C[C@@H](O)[C@@H]12`, the Potency entry with CASKI, in the experiment on HeLa, in the experiment on JEG-3 and with Tov112D was “inactive” each time. In addition, the results for the Potency in the experiment with Es-2, in the experiment on Hek293T and in the experiment on Tov-21-G were 31.6 µM (active), 28.2 µM (active) and 14.1 µM (active), respectively.
As to `C=CC(=O)Nc1cc(-n2c(=O)ccc3cnc4ccc(-c5ccc(NS(C)(=O)=O)cc5)cc4c32)ccc1C`, the Potency entry in the experiment on CASKI, with Es-2, in the experiment with HeLa, in the experiment on Hek293T, with JEG-3 and in the experiment on OV90 was “inactive” in each case. Moreover, the Potency result with Tov112D was “inactive”.
Consider `COc1cccc(-c2cn(-c3ccc(CCN4CCC(O)CC4)cc3)c3ncnc(N)c23)c1`, for which the Potency is 14.1 µM (active) with CAOV3; 28.2 µM (active) with OV90; 12.6 µM (active) in the experiment with PA-1; 8.91 µM (active) with SKOV3; 17.8 µM (active) in the experiment with Tov-21-G.
Consider `C=CC(C)(O)CC/C=C(/C)COC(=O)C(C)C1CCC(C)(C=C)O1` (stereo unspecified), for which the Potency result in the experiment with CASKI, in the experiment with Es-2, in the experiment on HeLa, in the experiment on Hek293T, with OV90 and in the experiment on PA-1 was “inactive” throughout. Further, the Potency result in the experiment with SKOV3 and in the experiment on Tov-21-G was “inactive” each time.
For the molecule `Cc1ccc(S(=O)(=O)NCc2ccc(C(=O)NCCN(Cc3ccccc3)C(C)C)cc2)cc1`, the Potency result in the experiment with CASKI, in the experiment on HeLa, with Hek293T, with JEG-3, in the experiment on PA-1 and in the experiment on Tov-21-G was “inactive” each time. Further, the Potency entry in the experiment on Tov112D was “inactive”.
`O=C(NO)c1cnc(N2CCN(S(=O)(=O)c3ccc4ccccc4c3)CC2)nc1`: the Potency entry with CAOV3 is “inactive”. In the experiment on OV90, the Potency is 3.98 µM (active).
For `C=CC(=O)Nc1cccc(Nc2nc(Nc3ccc(NC4CN(CCF)C4)cc3OC)ncc2C(F)(F)F)c1`, the Potency in the experiment with CASKI was 17.8 µM (active); in the experiment on SKOV3, 12.6 µM (active). In addition, the Potency result in the experiment with Es-2 and in the experiment with JEG-3 was “inactive” throughout.
`CC(=O)O[C@H]1CC(C)(C)CC2[C@]13CO[C@@]21CCC2[C@@]4(C)CC[C@H](O[C@@H]5OC[C@H](O[C@@H]6O[C@H](CO)[C@@H](O)[C@H](O)[C@H]6O[C@@H]6OC[C@@H](O[C@@H]7O[C@H](CO)[C@@H](O)[C@H](O)[C@H]7O)[C@H](O)[C@H]6O)[C@H](O)[C@H]5O[C@@H]5O[C@H](CO)[C@@H](O)[C@H](O)[C@H]5O)[C@@](C)(CO)C4CC[C@@]2(C)[C@]1(C)C[C@H]3O` (stereo partly specified): the activity change, negative = cytotoxicity in the experiment on CASKI was -12% [at 6.55 µM]; in the experiment with HeLa, -20% [at 6.55 µM]. Also, in the experiment with Hek293T, the Potency is 2.82 µM (active).
For the molecule `Nc1nc(O)c(C2=C3C(=Nc4ccccc43)C(=O)NCC2)[nH]1`, the Potency result in the experiment on CASKI, in the experiment on Es-2, in the experiment on HeLa, with Hek293T, with OV90 and in the experiment with PA-1 was “inactive” in each case. Moreover, the Potency result in the experiment on Tov-21-G and in the experiment with Tov112D was “inactive” throughout.
On to `CC(C)n1nc(C#Cc2ccccc2)c2c(N)ncnc21`, for which the Potency entry with CASKI, with Es-2, with HeLa, in the experiment on Hek293T, in the experiment on OV90 and in the experiment on PA-1 was “inactive” throughout.
Consider `CC(C)=CCC/C(C)=C/COCC1OC(n2ccc(=O)[nH]c2=O)C(O)C1O` (stereo unspecified), for which the Potency entry in the experiment on CASKI, in the experiment on Es-2, in the experiment with HeLa, with Hek293T, with JEG-3 and in the experiment on PA-1 was “inactive” throughout. The Potency entry in the experiment with SKOV3, in the experiment with Tov-21-G and with Tov112D was “inactive” in each case.
For the molecule `C=C1/C(=C/C=C2\CCC[C@]3(C)[C@@H]([C@H](C)CC[C@@H](O)C(C)(C)O)CC[C@@H]23)C[C@@H](O)C[C@@H]1O`, the Potency result in the experiment on CASKI, in the experiment on Es-2 and with Tov112D was “inactive” each time.
As to `CCOC(=O)c1cnc2ccc(-c3cncc(NS(=O)(=O)c4ccccc4)c3)cn12`, the Potency was 2 µM (active) in the experiment with CASKI; 3.16 µM (active) in the experiment on Es-2; 1.58 µM (active) with HeLa; 1.78 µM (active) with Hek293T; 7.08 µM (active) in the experiment on JEG-3; 11.2 µM (active) in the experiment on OV90. Also, the Potency was 1.78 µM (active) with PA-1, 31.6 µM (active) in the experiment on SKOV3, 4.47 µM (active) with Tov-21-G and 1.41 µM (active) with Tov112D.
On to `C=CC(=O)Nc1ccc(CN2C(=O)N(c3cc(OC)cc(OC)c3)Cc3cnc(Nc4ccc(N5CCN(C)CC5)cc4)nc32)cc1`, for which the Potency is 14.1 µM (active) with CASKI and 15.8 µM (active) with SKOV3. The Potency entry in the experiment with Es-2, with Hek293T, with OV90 and in the experiment on PA-1 was “inactive” in each case.
As for `C=C1C(=O)OC2/C=C(\COC(C)=O)CC/C=C(\C=O)CC(OC(=O)CC(C)C)C12` (stereo unspecified), the Potency result in the experiment on CASKI and in the experiment on HeLa was “inactive” each time. Also, the Potency in the experiment with Hek293T was 8.91 µM (active).
For `C=C(C=O)[C@]1(O)C[C@@]2(C)C(=CC1=O)C=C[C@H](OC(=O)/C=C/C=C/[C@H](C)CC)[C@@H]2C`, the Potency entry in the experiment with CASKI, with Es-2, in the experiment with HeLa, in the experiment with JEG-3 and in the experiment on Tov112D was “inactive” in each case.
`CCNC(=O)Nc1ccc(-c2nc3c(c(N4CCOCC4C)n2)CCN(C2COC2)C3)cc1` (stereo unspecified): the Potency result with CASKI, in the experiment on HeLa and in the experiment on JEG-3 was “inactive” each time. The Potency in the experiment on Hek293T is 2.82 µM (active); with PA-1, 2.24 µM (active).
Regarding `N#Cc1ccc(Nc2nc(-c3ccc(O)cc3O)cs2)cc1C(F)(F)F`, the Potency is 20 µM (active) with CASKI; 14.1 µM (active) in the experiment with Es-2; 7.94 µM (active) in the experiment with HeLa; 8.91 µM (active) with PA-1; 8.91 µM (active) in the experiment with SKOV3; 5.01 µM (active) with Tov-21-G. In addition, the Potency with Tov112D is 7.94 µM (active).
Regarding `c1cc(NC2CCNCC2)nc(-c2cnc3ccccn23)c1`, the Potency in the experiment with CASKI was 10 µM (active); in the experiment with Es-2, 17.8 µM (active); with HeLa it was 8.91 µM (active); in the experiment on OV90 it was 11.2 µM (active); in the experiment with PA-1 it was 20 µM (active); in the experiment with SKOV3 it was 8.91 µM (active). Besides, the Potency was 15.8 µM (active) in the experiment with Tov-21-G and 20 µM (active) in the experiment with Tov112D. In the experiment with JEG-3, the Potency result is “inactive”.
